# Screening results deposited in PubChem BioAssay by National Center for Advancing Translational Sciences (NCATS).
# Most compounds without a hit are left out; they make up all but 18% or so of the library.
# LDHA block: qHTS assay for inhibitors of human lactate dehydrogenase | 0.15% of 480,000 active | AID 1347041, 2019 | activity change, % (values are at about 110 or 230 µM) | L-lactate dehydrogenase A chain (Homo sapiens), P00338 | purified LDHA, NADH/diaphorase-resazurin fluorescence; stronger effect = lower value; in the data active = activity change below about -30%; inconclusive = mostly about -25% to -30%
#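 Remaining NADH was detected by diaphorase (0.133 mg/mL) converting 37 µM resazurin to fluorescent resorufin, read at 0 and 20 minutes. The preceding 5-minute room-temperature reaction used 2 nM LDHA, 0.2 mM sodium pyruvate and 0.06 mM NADH at pH 7.4.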
# TDP1 cell noCPT: qHTS for Inhibitors of human tyrosyl-DNA phosphodiesterase 1 (TDP1): qHTS in cells in absence of CPT. DT40 Tdp1-/- hTDP1 cells, no CPT, ATP luminescence, 48 h. Potency, µM (top dose mostly 46.2 µM), usual class: inhibitors. 15% of 420,000 active. AID 686978, 2013; also: nearly all actives have a fitted effect of over 55% in size
#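 No-CPT arm: Tdp1-/-;hTDP1 DT40 cells (400/well) plus compounds, incubated ≥48 hr at 37 °C. Readout CellTiter-Glo luminescence.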
# RORgamma inh: qHTS for inhibitors of ROR gamma transcriptional activity | Drosophila S2 Gal4-RORgamma UAS-luciferase reporter, 20 h | Nuclear receptor ROR-gamma (Mus musculus), P51450 | AID 2551, 2010 | 5.4% of 310,000 active | Potency, µM (titrated, usually from 53.6 µM), usual class: inhibitors; also: nearly all actives have a fitted effect of over 60% in size
# Target sequence (P51450 whole entry, looked up, the tested form may be a part): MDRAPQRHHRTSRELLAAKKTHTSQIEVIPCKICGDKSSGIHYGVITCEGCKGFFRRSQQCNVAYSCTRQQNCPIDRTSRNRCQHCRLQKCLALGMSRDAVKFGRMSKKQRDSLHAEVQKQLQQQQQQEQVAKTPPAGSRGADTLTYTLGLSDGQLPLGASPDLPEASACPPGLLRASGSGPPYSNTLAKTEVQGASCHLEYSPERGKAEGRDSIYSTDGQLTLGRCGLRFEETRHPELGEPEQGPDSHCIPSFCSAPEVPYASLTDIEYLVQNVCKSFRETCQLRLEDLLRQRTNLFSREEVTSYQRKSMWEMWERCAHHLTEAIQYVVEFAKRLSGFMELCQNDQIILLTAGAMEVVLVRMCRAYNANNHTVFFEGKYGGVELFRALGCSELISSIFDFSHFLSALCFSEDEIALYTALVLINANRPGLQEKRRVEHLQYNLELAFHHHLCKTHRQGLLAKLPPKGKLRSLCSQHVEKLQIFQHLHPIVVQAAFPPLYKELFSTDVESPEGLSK
#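 Compounds are pin-transferred onto Drosophila Schneider cells expressing a copper-inducible Gal4–ROR gamma transactivation domain fusion. After 1 hr, copper sulfate is added to 700 uM final; luciferase is read 20 hr later.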
# IL1B secr inh: qHTS for Inhibitors of Inflammasome Signaling: IL-1-beta AlphaLISA Primary Screen. THP-1 LPS/ATP IL-1B secretion, AlphaLISA, 16 h; stronger effect = lower value. activity change, % at 57.5 µM. 4.7% of 360,000 active; in the data active = activity change below about -50%; inconclusive = mostly about -30% to -49%
#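 Secreted IL-1B measured by AlphaLISA bead assay after 16 h compound exposure of THP-1 cells; compounds (final up to 57.5 uM) added 1 h before LPS (250 ng/mL) and ATP (1.25 mM) stimulation; lower signal means less secretion.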
# Gal4-VP16 FLuc: VP16 counterscreen qHTS for inhibitors of ROR gamma transcriptional activity | Potency, µM (highest dose often 53.6 µM), most hits filed as inhibitors | AID 2546, 2010 | Drosophila S2 Gal4-VP16 UAS-luciferase, luminescence, 20 h | 3.5% of 310,000 active;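 also: Gal4-VP16 expression switched on by copper sulfate through the metallothionein promoter; nearly all actives have a fitted effect of over 50% in size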
# TDP1 cell CPT: qHTS for Inhibitors of human tyrosyl-DNA phosphodiesterase 1 (TDP1): qHTS in cells in presence of CPT; 12% of 420,000 active; chicken DT40 Tdp1-/-;hTDP1 cells + 20 nM CPT, ATP luminescence, 48 h; Potency, µM (titrated, usually from 46.2 µM), most hits filed as inhibitors; AID 686979, 2013; also: nearly all actives have a fitted effect of over 55% in size
#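 Chicken DT40 Tdp1-/- cells stably complemented with human TDP1 were seeded at 400 cells/well in medium containing 20 nM camptothecin, exposed to pin-transferred compounds, and grown at 37 °C for at least 48 hr. Viability was read as ATP luminescence.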
# Hits are given with their value; – = inactive; ? = inconclusive; · = no result shown; [ ] = remark or other dose. Unless noted, calls follow the shape of the dose curve; as a rule, active = well fitted curve in the direction sought with a large enough effect; inconclusive = small, poorly fitted or top-dose-only effect, or another doubt; inactive = no such curve, though single readings can be large; an effect the other way counts as inactive or inconclusive.
SMILES,LDHA block,TDP1 cell noCPT,RORgamma inh,IL1B secr inh,Gal4-VP16 FLuc,TDP1 cell CPT
O=C(Nc1ccc(N2CCOCC2)cc1)c1cc(-c2ccncc2)nc2ccccc12,–,?,–,–,–,21µM
O[C@H]1C[C@H](c2ccccc2)N(Cc2cccs2)C[C@@H]1n1cc(C2CC2)nn1,–,21µM,·,–,·,?
Cc1ccc(C(=O)NCC2(c3ccccc3)CCCC2)cc1,–,11.6µM,–,–,–,11.6µM
Cc1ccc(P(=O)(c2ccc(C)cc2)[C@@H](NC(c2ccccc2)c2ccccc2)c2ccccc2)cc1,–,13µM,·,–,·,18.4µM
Nn1cc(-c2ccccc2)nc1SCC(=O)N1CCN(S(=O)(=O)c2ccc3ccccc3c2)CC1,–,?,–,-51,–,?
Cn1c(CC(=O)Nc2ccc(F)cc2)c(Sc2ccccc2)c2ccccc21,–,–,–,–,–,?
CCOC(=O)c1sc2ccccc2c1S(=O)(=O)Nc1cccc(OC)c1,–,·,·,·,·,·
Cc1ccc(S(=O)(=O)/N=C/c2cccs2)cc1,–,·,·,·,·,·
COc1cc(C(=O)NNC(=O)/C=C/c2ccccc2)cc(OC)c1OC,–,–,·,-74,·,–
CCOC(=O)c1csc(N/N=C2\CCc3ccccc32)n1,–,?,10µM,-93,?,?
N#CCC(=O)Nc1ccc(C(=O)OCc2cccc(F)c2F)cc1,–,·,·,·,·,·
N#C/C(=C\c1cccc(OCCOc2ccccc2)c1)c1nc2ccccc2[nH]1,–,·,·,·,·,·
CC(=O)N1CCN(c2ccccc2NC(=O)c2ccc(-c3cccc([N+](=O)[O-])c3)o2)CC1,–,16.4µM,–,–,–,23.1µM
COc1ccc(CN(C)C(=O)c2cc(-c3ccc(OC)c(OC)c3)nc3ccccc23)c(OC)c1,–,18µM,–,–,–,16µM
CN1CCN(C(=O)c2cnc(N3CCOCC3)c3ccccc23)CC1,–,·,·,·,·,·
CCc1ccccc1N(C(C)=O)c1nc(CN=C=S)cs1,–,?,–,–,–,23.1µM
O=C(COc1ccccc1)NNc1nc2c(F)cccc2s1,–,–,5µM,–,–,–
Cc1nnc2ccc(Oc3ccc(-c4ccccc4)cc3)nn12,–,?,–,–,?,13µM
COc1cccc(Nc2c([N+](=O)[O-])cncc2[N+](=O)[O-])c1,–,?,?,–,?,?
COc1cccc(N2CN(C3CCCCC3)CNC2=S)c1,–,?,?,·,–,–
N#Cc1ccc(CN2CCN(c3oc(C4CC4)nc3C#N)CC2)cc1,–,·,·,·,·,·
COc1ccc(/C=N/Nc2nc(Nc3ccccc3)nc(N3CCCC3)n2)cc1[N+](=O)[O-],–,16.4µM,12.6µM,-88.3,–,?
COc1ccc(N(C)S(=O)(=O)c2cccc(C(=O)Nc3nc(C)cs3)c2)cc1,–,–,·,–,·,–
C=C(C)COc1ccc(-c2[nH]ncc2Oc2ccccc2OC)c(O)c1,–,?,11µM,-62,?,?
CC1=C/C(=N\NC(=S)Nc2cccc(C(F)(F)F)c2)CC1,–,·,·,·,·,·
SMILES,LDHA block,TDP1 cell noCPT,RORgamma inh,IL1B secr inh,Gal4-VP16 FLuc,TDP1 cell CPT
CCN(CC)CCNC(=O)c1cc(C)nc2c(C)cccc12,–,·,·,·,·,·
CCOCCOC(C)C(=O)NCC(CC)c1ccccc1 (stereo not drawn),–,·,·,·,·,·
Cc1nc(N)sc1N=Nc1ccccc1C(F)(F)F,–,?,?,-70.8,–,?
CCCNC(=O)Cn1sc2nc(C)cc(C)c2c1=O,–,4.11µM,?,?,?,3.66µM
Cc1cccc(CN2C(=O)c3ccccc3S(=O)(=O)c3ccc(C(=O)NC4CCCCC4)cc32)c1,–,–,·,·,·,–
COc1ccc(CCNC(=O)C2CCCN(c3ccc4nnc(C(F)(F)F)n4n3)C2)cc1 (stereo not drawn),–,·,·,·,·,·
COc1ccccc1Oc1ccc2c(c1)C(=O)N(c1cccc3ncccc13)C2=O,–,?,?,–,10µM,–
Cc1cc(C(=O)N/N=C/c2ccc3ccccc3c2)n[nH]1,–,?,–,–,–,?
CCCCCCn1nc(C(=O)OCc2ccccc2)c2ccccc2c1=O,–,·,·,·,·,·
Cc1cccc(C(=O)NC(=S)NNC(=O)c2ccc(Cl)cc2)c1,–,?,10µM,–,?,?
C/C(=N/NC(=O)c1ccccc1[N+](=O)[O-])c1cccc(NC(=O)C2CCCCC2)c1,–,·,·,·,·,·
Cc1cccc(-c2nc(S(=O)(=O)c3ccccc3)c(N3CCN(c4ccccc4)CC3)o2)c1,–,7.3µM,·,·,·,18µM
Cc1ccc(CSc2cn(CC(=O)N3CCCCCC3)c3ccccc23)cc1,–,20.6µM,·,·,·,?
Cc1ccc(OCC(=O)N/N=C\c2cccs2)c([N+](=O)[O-])c1,–,–,?,–,?,–
COc1cc(C(=S)N2CCOCC2)ccc1OC(=O)c1ccc([N+](=O)[O-])cc1[N+](=O)[O-],–,?,?,–,13µM,?
Cc1ccc2c(c1)/C(=N/N1C(=O)c3ccccc3C1=O)C(=O)N2,–,–,–,–,–,?
CN(C(=S)NC(=O)c1ccccc1)C1CCCCC1,–,?,1.1µM,–,1.3µM,?
COc1ccccc1N(CC1CO1)S(=O)(=O)c1ccc(C)cc1 (stereo not drawn),–,20.6µM,–,–,–,?
COCCn1cnnc1SCC(=O)c1c[nH]c2ccccc12,–,·,·,·,·,·
CN1C(=O)Cc2cc(-c3csc(-c4ccccc4)n3)ccc21,–,·,·,·,·,·
CN(CC(=O)N(C)C1CCCCCC1)c1ncnc2nc[nH]c12,–,·,·,·,·,·
Cc1ccc(C(CC(=O)NCC2(c3ccccc3)CCCC2)c2ccccc2)c(O)c1 (stereo not drawn),–,16.4µM,·,·,·,23.1µM
CN(C)c1ccc(C(C(=O)NCC2CCCO2)N(Cc2ccccc2)C(=O)c2snc(C(N)=O)c2N)cc1 (stereo not drawn),–,18µM,–,–,–,10µM
